# Reference: the supplement of paper PMC8728848
# The sample as a whole holds a higher share of the strongest signals than the screen did.
# What was measured:
# Assay in all cases: glycan array binding signal (z-score within array); higher = stronger binding
# Conditions in all cases: glycan notation: IUPAC condensed, linker removed
# [1] = molecular target: Fuc(a1-2)Gal(b1-3)GlcNAc(b1-2)Man(a1-3)[Fuc(a1-2)Gal(b1-3)GlcNAc(b1-2)Man(a1-6)]Man(b1-4)GlcNAc(b1-4)[Fuc(a1-6)]GlcNAc
# How it was run: (§1)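 The binding signal is a Z-score computed within each array and averaged over linkers. Arrays of the same protein sequence at different concentrations or buffers were also averaged together. Data originate from 3228 arrays in the Consortium for Functional Glycomics database, kept only where the protein sequence was available.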
# [2] = molecular target: Fuc(a1-2)Gal(b1-4)Fuc(a1-3)]GlcNAc(b1-2)Man(a1-3)[Fuc(a1-2)Gal(b1-4)[Fuc(a1-3)]GlcNAc(b1-2)Man(a1-6)]Man(b1-4)GlcNAc(b1-4)GlcNAc
# How it was run: as §1
# [3] = molecular target: Fuc(a1-2)Gal(b1-4)Glc6S
# How it was run: as §1
# [4] = molecular target: Fuc(a1-2)Gal(b1-4)GlcNAc
# How it was run: as §1
# [5] = molecular target: Fuc(a1-2)Gal(b1-4)GlcNAc(b1-2)Man(a1-3)[Fuc(a1-2)Gal(b1-4)GlcNAc(b1-2)Man(a1-6)]Man(b1-4)GlcNAc(b1-4)[Fuc(a1-6)]GlcNAc
# How it was run: as §1
# [6] = molecular target: Fuc(a1-2)Gal(b1-4)GlcNAc(b1-6)GalNAc
# How it was run: as §1
# [7] = molecular target: Fuc(a1-2)Gal(b1-4)[Fuc(a1-3)]GlcNAc(b1-3)GalNAc
# How it was run: as §1
# [8] = molecular target: Fuc(a1-2)Gal3S(b1-4)GlcNAc
# How it was run: as §1
# [9] = molecular target: Fuc(a1-2)[Gal(a1-3)]Gal(b1-3)GlcNAc(b1-3)GalNAc
# How it was run: as §1
# [10] = molecular target: Fuc(a1-2)[Gal(a1-3)]Gal(b1-4)GlcNAc(b1-2)Man(a1-3)[Fuc(a1-2)[Gal(a1-3)]Gal(b1-4)GlcNAc(b1-2)Man(a1-6)]Man(b1-4)GlcNAc(b1-4)[Fuc(a1-6)]GlcNAc
# How it was run: as §1
# [11] = molecular target: Fuc(a1-2)[GalNAc(a1-3)]Gal(b1-3)GlcNAc(b1-2)Man(a1-3)[Fuc(a1-2)[GalNAc(a1-3)]Gal(b1-3)GlcNAc(b1-2)Man(a1-6)]Man(b1-4)GlcNAc(b1-4)[Fuc(a1-6)]GlcNAc
# How it was run: as §1
# [12] = molecular target: Fuc(a1-2)[GalNAc(a1-3)]Gal(b1-4)GlcNAc(b1-2)Man(a1-3)[Fuc(a1-2)[GalNAc(a1-3)]Gal(b1-4)GlcNAc(b1-2)Man(a1-6)]Man(b1-4)GlcNAc(b1-4)[Fuc(a1-6)]GlcNAc
# How it was run: as §1
# [13] = molecular target: Fuc(a1-2)[GalNAc(a1-3)]Gal(b1-4)GlcNAc(b1-3)Gal(b1-4)GlcNAc(b1-3)Gal(b1-4)GlcNAc
# How it was run: as §1
# [14] = molecular target: Fuc(a1-2)[GalNAc(a1-3)]Gal(b1-4)[Fuc(a1-3)]GlcNAc(b1-3)GalNAc
# How it was run: as §1
# [15] = molecular target: Fuc(a1-3)[Gal(b1-4)]GlcNAc(b1-2)Man(a1-3)[Fuc(a1-3)[Gal(b1-4)]GlcNAc(b1-2)Man(a1-6)]Man(b1-4)GlcNAc(b1-4)GlcNAc
# How it was run: as §1
# [16] = molecular target: Fuc(a1-3)[GalNAc(b1-4)]GlcNAc6S
# How it was run: as §1
# [17] = molecular target: Gal(a1-2)Gal
# How it was run: as §1
# [18] = molecular target: Gal(a1-3)Gal(b1-4)[Fuc(a1-3)]GlcNAc
# How it was run: as §1
# [19] = molecular target: Gal(b1-3)Gal
# How it was run: as §1
# [20] = molecular target: Gal(b1-3)GalNAc(b1-3)Gal
# How it was run: as §1
# [21] = molecular target: Gal(b1-3)GalNAc(b1-3)Gal(a1-4)Gal(b1-4)Glc
# How it was run: as §1
# [22] = molecular target: Gal(b1-3)GlcNAc(a1-3)Gal(b1-4)GlcNAc
# How it was run: as §1
# [23] = molecular target: Gal(b1-3)GlcNAc(b1-3)Gal(b1-4)GlcNAc(b1-2)[Gal(b1-3)GlcNAc(b1-3)Gal(b1-4)GlcNAc(b1-6)]Man(a1-6)[Gal(b1-3)GlcNAc(b1-3)Gal(b1-4)GlcNAc(b1-2)Man(a1-3)]Man(b1-4)GlcNAc(b1-4)[Fuc(a1-6)]GlcNAc
# How it was run: as §1
# [24] = molecular target: Gal(b1-3)[Fuc(a1-4)]GlcNAc(b1-6)GalNAc
# How it was run: as §1
# [25] = molecular target: Gal(b1-3)[Neu5Ac(a2-6)]GlcNAc(b1-4)Gal(b1-4)Glc
# How it was run: as §1
# [26] = molecular target: Gal(b1-4)Glc
# How it was run: as §1
binder,measurement,setting,value
Epa8 (Candida glabrata) (protein) MGSSHHHHHHSSGLVPRGSHMASSRALSDYPLGCSPLLGTKLTPGLSMELYEYPLDNHGIGPHCWDPAYLNPEYPRTGFESHKLIGTAQNVMSLNFEHRTQDCHVEFSNLPASFNFPDQITLTNFTMLLYGYFKPKESGRYRFHMEADDLLLMNLGAGNAFDCCAHEATRNNLGDYIAYDIWAGTRKDVEVFLEKEVFYPLRLFFNNRDGRAALDFSYYLNGATEPGTDIPELLFSLPDGESCPAYI,glycan array binding signal (z-score),[1],0.141
same,glycan array binding signal (z-score),[2],4.2
same,glycan array binding signal (z-score),[3],0.004
same,glycan array binding signal (z-score),[4],-0.45
same,glycan array binding signal (z-score),[5],-0.33
same,glycan array binding signal (z-score),[6],0.724
same,glycan array binding signal (z-score),[7],2.63
same,glycan array binding signal (z-score),[8],-0.437
same,glycan array binding signal (z-score),[9],0.166
same,glycan array binding signal (z-score),[10],0.03
same,glycan array binding signal (z-score),[11],0.09
same,glycan array binding signal (z-score),[12],0.443
same,glycan array binding signal (z-score),[13],0.493
same,glycan array binding signal (z-score),[14],3.16
same,glycan array binding signal (z-score),[15],-0.093
same,glycan array binding signal (z-score),[16],-0.401
same,glycan array binding signal (z-score),[17],-0.54
same,glycan array binding signal (z-score),[18],-0.506
same,glycan array binding signal (z-score),[19],0.171
same,glycan array binding signal (z-score),[20],-0.026
same,glycan array binding signal (z-score),[21],0.394
same,glycan array binding signal (z-score),[22],1.57
same,glycan array binding signal (z-score),[23],2.13
same,glycan array binding signal (z-score),[24],2.52
same,glycan array binding signal (z-score),[25],-0.392
same,glycan array binding signal (z-score),[26],-1.15
